About 79,000 compounds went through this panel and 15% of them were active in at least one assay; those are over-represented in the sample as a whole. Active and inactive are the calls of the source. Cut-off read from the data, not from the text of the source: active = growth inhibition above about 70%; inactive = the rest.
Experiments:
[1] = NCI Yeast Anticancer Drug Screen. Data for the mec2-1 strain (AID 157); conditions: S. cerevisiae mec2-1 strain, hits give high values
Outline: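 Mutant yeast (mec2-1) grown with compound; growth inhibition relative to vehicle control reported.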

[2] = NCI Yeast Anticancer Drug Screen. Data for the rad14 strain (AID 159);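 note: 0% = growth of vehicle-treated control cultures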; conditions: S. cerevisiae rad14 strain growth inhibition, hits give high values
Outline: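 Yeast cells carrying a defined DNA-repair defect were exposed to compounds, and growth inhibition was calculated relative to vehicle-treated control cultures.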

[3] = NCI Yeast Anticancer Drug Screen. Data for the sgs1 mgt1 strain (AID 161);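 note: 0% = growth of cultures given vehicle only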; conditions: S. cerevisiae sgs1 mgt1 strain, hits give high values
Outline: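 Yeast cells carrying a defined DNA-repair defect were exposed to test compounds. Growth inhibition was measured relative to vehicle-treated controls.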

[4] = NCI Yeast Anticancer Drug Screen. Data for the CLN2oe strain (AID 163);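 note: 0% = growth of vehicle-only control cultures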; conditions: S. cerevisiae CLN2oe strain, hits give high values
Outline: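 Compounds are applied to yeast harbouring a defined cell-cycle control change; reduced growth compared with vehicle-treated controls gives the value.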

[5] = NCI Yeast Anticancer Drug Screen. Data for the cln2 rad14 strain (AID 165);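 note: 0% = growth equal to vehicle treated cultures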; conditions: S. cerevisiae cln2 rad14 strain, hits give high values
Outline: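 Readout is yeast growth inhibition versus vehicle-treated controls, using a strain with cln2 and rad14 alterations exposed to compound.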

[6] = NCI Yeast Anticancer Drug Screen. Data for the bub3 strain (AID 167); conditions: S. cerevisiae bub3 mutant strain, hits give high values
Outline: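 Compounds were applied to a genetically altered yeast strain carrying a cell-cycle control defect. Growth inhibition was scored against vehicle-treated controls.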

[7] = NCI Yeast Anticancer Drug Screen. Data for the wt2 strain (AID 169);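 note: 0% = growth of vehicle-treated yeast cultures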; conditions: S. cerevisiae wt2 strain growth inhibition, hits give high values
Outline: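 Against vehicle-treated controls, the growth of yeast exposed to each compound was compared, and the inhibition was recorded.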

[8] = NCI Yeast Anticancer Drug Screen. Data for the mlh1 strain (AID 171);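 note: 0% = growth of vehicle-treated control cultures of the same strain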; conditions: S. cerevisiae mlh1 strain growth inhibition, hits give high values
Outline: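 Measured: yeast growth. Reference: vehicle-treated controls. Organism: strain with a defined alteration affecting DNA damage repair or cell cycle control, treated with compound.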

[9] = NCI Yeast Anticancer Drug Screen. Data for the sgs1 strain (AID 173);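 note: 0% = growth of vehicle-only control cultures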; conditions: S. cerevisiae sgs1 mutant, hits give high values
Outline: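 Each compound was added to cultures of the altered yeast strain. Growth was recorded, and inhibition was derived by comparison with vehicle controls.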

[10] = NCI Yeast Anticancer Drug Screen. Data for the mlh1 rad18 strain (AID 175); conditions: S. cerevisiae mlh1 rad18 strain growth inhibition, hits give high values
Outline: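 Genetically defined yeast (DNA repair-deficient) exposed to compounds; growth inhibition determined relative to vehicle.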

[11] = NCI Yeast Anticancer Drug Screen. Data for the rad18 strain (AID 177); conditions: S. cerevisiae rad18 mutant growth inhibition, hits give high values
Outline: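 Vehicle-treated cultures served as the baseline for scoring compound-induced growth inhibition in DNA-repair-mutant yeast.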

[12] = NCI Yeast Anticancer Drug Screen. Data for the wt1 strain (AID 149);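 note: 0% = growth of vehicle-treated wt1 cultures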; conditions: S. cerevisiae wt1 strain (SPY 50644) growth inhibition, hits give high values
Outline: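 Yeast wt1 strain exposed to compounds; growth inhibition measured relative to vehicle-treated controls.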

[13] = NCI Yeast Anticancer Drug Screen. Data for the rad50EPP+ strain (AID 151);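 note: 0% = growth of vehicle-treated control cultures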; conditions: S. cerevisiae rad50 mutant strain, hits give high values
Outline: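 Vehicle-normalised growth inhibition; rad50EPP+ yeast strain, altered in DNA damage repair, compound-treated.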

[14] = NCI Yeast Anticancer Drug Screen. Data for the mgt1 strain (AID 153); conditions: S. cerevisiae mgt1 mutant growth inhibition, hits give high values
Outline: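 Vehicle-normalized growth inhibition is determined in mgt1 yeast, a strain selected for a defined alteration in DNA repair or cell cycle control.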

[15] = NCI Yeast Anticancer Drug Screen. Data for the rad50 strain (AID 155);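 note: 0% = growth of vehicle-only cultures of the same strain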; conditions: S. cerevisiae rad50 strain growth inhibition, hits give high values
Outline: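 Yeast carrying a defined DNA repair defect were exposed to test compounds, and growth was compared with vehicle-treated controls to give percent inhibition.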

[16] = at 5.0 µM (retest, dose inferred, filed as 0.5)
[17] = at 50.0 µM (retest, dose inferred, filed as 5.0)

Measured: growth inhibition

CCOc1nc(OCC)nc(-c2cccn2-c2ccccc2)n1
active: [1]; at 100.0 µM 93% | [2]; at 100.0 µM 90% | [3]; [17] 74% | [4]; at 100.0 µM 91% | [5]; [17] 83% | [6]; [17] 87% | [6]; at 100.0 µM 94% | [7]; at 100.0 µM 95% | [8]; at 100.0 µM 89% | [9]; at 100.0 µM 95% | [10]; [16] 86% | [10]; [17] 100% | [10]; at 50.0 µM 80.2% | [11]; at 100.0 µM 93%
inactive: [2]; at 1.2 µM -11% | [2]; at 3.7 µM -8% | [2]; at 11.0 µM -1% | [2]; at 33.0 µM 13% | [3]; [16] -13% | [4]; at 1.2 µM -2% | [4]; at 3.7 µM 0% | [4]; at 11.0 µM 11% | [4]; at 33.0 µM 6% | [5]; [16] 55% | [6]; at 1.2 µM 19% | [6]; at 3.7 µM 36% | [6]; [16] 14% | [6]; at 11.0 µM 32% | [6]; at 33.0 µM 43% | [7]; at 1.2 µM -3% | [7]; at 3.7 µM 8% | [7]; at 11.0 µM 1% | [7]; at 33.0 µM 38% | [8]; at 1.2 µM -25% | [8]; at 3.7 µM -6% | [8]; at 11.0 µM -12% | [8]; at 33.0 µM 2% | [9]; at 1.2 µM 16% | [9]; at 3.7 µM 15% | [9]; at 11.0 µM 14% | [9]; at 33.0 µM 43% | [11]; at 1.2 µM -4% | [11]; at 3.7 µM 15% | [11]; at 11.0 µM 19% | [11]; at 33.0 µM 19%

O=C(Cc1ccccc1)c1ccc(O)cc1
active: [12]; at 100.0 µM 87% | [13]; at 100.0 µM 71% | [14]; at 100.0 µM 82% | [15]; [16] 81% | [15]; at 33.0 µM 74% | [15]; [17] 99% | [15]; at 50.0 µM 83.5% | [15]; at 100.0 µM 85% | [1]; [16] 78% | [1]; at 33.0 µM 70% | [1]; [17] 98% | [1]; at 50.0 µM 91.5% | [1]; at 100.0 µM 91% | [2]; at 100.0 µM 89% | [3]; [17] 88% | [3]; at 50.0 µM 94.2% | [4]; at 100.0 µM 85% | [5]; [17] 90% | [6]; [17] 97% | [6]; at 50.0 µM 92.7% | [6]; at 100.0 µM 89% | [7]; at 100.0 µM 87% | [9]; at 100.0 µM 88% | [10]; [17] 99% | [10]; at 50.0 µM 86.1% | [11]; at 100.0 µM 89%
inactive: [12]; at 1.2 µM -20% | [12]; at 3.7 µM -8% | [12]; at 11.0 µM 5% | [12]; at 33.0 µM 63% | [13]; at 1.2 µM 11% | [13]; at 3.7 µM 10% | [13]; at 11.0 µM -3% | [13]; at 33.0 µM 40% | [14]; at 1.2 µM -45% | [14]; at 3.7 µM -56% | [14]; at 11.0 µM -38% | [14]; at 33.0 µM 51% | [15]; at 1.2 µM -15% | [15]; at 3.7 µM -21% | [15]; at 11.0 µM 17% | [1]; at 1.2 µM -24% | [1]; at 3.7 µM -15% | [1]; at 11.0 µM 20% | [2]; at 1.2 µM -13% | [2]; at 3.7 µM -25% | [2]; at 11.0 µM -5% | [2]; at 33.0 µM 62% | [3]; [16] 1% | [4]; at 1.2 µM 5% | [4]; at 3.7 µM 15% | [4]; at 11.0 µM 22% | [4]; at 33.0 µM 53% | [5]; [16] 36% | [5]; at 50.0 µM 62.6% | [6]; at 1.2 µM -11% | [6]; at 3.7 µM -14% | [6]; [16] 44% | [6]; at 11.0 µM 24% | [6]; at 33.0 µM 69% | [7]; at 1.2 µM -10% | [7]; at 3.7 µM -17% | [7]; at 11.0 µM -10% | [7]; at 33.0 µM 58% | [9]; at 1.2 µM -15% | [9]; at 3.7 µM -39% | [9]; at 11.0 µM -5% | [9]; at 33.0 µM 59% | [10]; [16] 56% | [11]; at 1.2 µM -34% | [11]; at 3.7 µM -41% | [11]; at 11.0 µM -11% | [11]; at 33.0 µM 69%

Reference: PubChem BioAssay (NCI)
